DT40 TDP1 no CPT = qHTS for Inhibitors of human tyrosyl-DNA phosphodiesterase 1 (TDP1): qHTS in cells in absence of CPT | Potency, µM (doses to about 46.2 µM), without a hit: at the top dose activity change, negative = growth inhibition, usual class: inhibitors | 15% of 420,000 active | DT40 Tdp1-/- hTDP1 cells, no CPT, ATP luminescence, 48 h; further: potency means the concentration at half of the fitted maximal effect; nearly all actives have a fitted effect of over 55% in size
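Stably hTDP1-transfected Tdp1-null chicken DT40 cells were treated with library compounds minus camptothecin and grown for at least 48 hr at 37 °C, after which cellular ATP was quantified by luminescence.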
TDP1 cell CPT = DT40-hTDP1 cell growth loss with CPT | 12% of 420,000 active | chicken DT40 Tdp1-/-;hTDP1 cells + 20 nM CPT, ATP luminescence, 48 h | AID 686979 | Potency, µM (doses to about 46.2 µM), without a hit: top-dose activity change, negative = growth inhibition, hits mostly inhibitors; further: potency means the concentration at half of the fitted maximal effect; nearly all actives have a fitted effect of over 55% in size
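Cell growth measured by CellTiter-Glo luminescence after a minimum 48 h, 37 C compound exposure with 20 nM CPT in Tdp1-knockout DT40 cells stably expressing hTDP1, seeded 400/well; qHTS titration format.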
RORgamma inh = inhibitors of mouse ROR gamma transcriptional activity. P51450. Drosophila S2 Gal4-RORgamma UAS-luciferase reporter, 20 h. Potency, µM (titrated, usually from 53.6 µM), without a hit: top-dose activity change, negative = inhibition, hits mostly inhibitors. 5.4% of 310,000 active; further: potency means the concentration at half of the fitted maximal effect; nearly all actives have a fitted effect of over 60% in size
Target sequence (P51450 whole entry, looked up, the tested form may be a part): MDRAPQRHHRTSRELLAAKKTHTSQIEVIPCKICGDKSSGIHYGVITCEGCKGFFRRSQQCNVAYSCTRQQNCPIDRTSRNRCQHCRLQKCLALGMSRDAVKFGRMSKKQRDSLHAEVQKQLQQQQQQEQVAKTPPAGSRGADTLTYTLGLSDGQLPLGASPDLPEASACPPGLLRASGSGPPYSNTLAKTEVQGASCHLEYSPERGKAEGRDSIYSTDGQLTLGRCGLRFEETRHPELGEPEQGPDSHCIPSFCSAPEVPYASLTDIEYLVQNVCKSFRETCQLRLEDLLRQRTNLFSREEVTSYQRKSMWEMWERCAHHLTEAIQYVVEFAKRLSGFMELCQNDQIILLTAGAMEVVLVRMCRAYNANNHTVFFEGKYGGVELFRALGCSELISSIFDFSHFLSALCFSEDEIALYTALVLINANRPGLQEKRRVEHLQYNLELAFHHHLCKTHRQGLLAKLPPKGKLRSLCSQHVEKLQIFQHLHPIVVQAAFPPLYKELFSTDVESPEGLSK
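Stably transfected Drosophila Schneider cells are the test system, with ROR gamma fused to Gal4 and luciferase under UAS control; luminescence is read after 20 hr of 700 uM copper sulfate induction at ambient temperature.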
ELG1 DNA repair = inhibitors of ELG1-dependent DNA repair in HEK293T cells; HEK293T ELG1-luciferase reporter, luminescence, 16 h; DNA damage induced by 5-fluorouridine; Potency, µM (titrated, usually from 46.1 µM), for the others: at the highest dose activity change, negative = inhibition, actives largely listed as inhibitors; 2.3% of 330,000 active; AID 504467; further: potency means the concentration at half of the fitted maximal effect; nearly all actives have a fitted effect of over 55% in size
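Quantitative HTS, concentration-response format. 2,000 cells/well co-treated with 5-fluorouridine and compound, 16 hr in 5% CO2 at 37 °C; ONE-Glo luminescence read after 30 min.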
IL-1B inflam inh = blocks inflammasome-driven IL-1 beta release; 4.7% of 360,000 active; THP-1 LPS/ATP IL-1B secretion, AlphaLISA, 16 h; hits give low values; AID 743279; activity change, % at 57.5 µM; in the data active means activity change below about -50%; inconclusive means mostly about -30% to -49%
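Secreted IL-1B measured by AlphaLISA bead assay after 16 h compound exposure of THP-1 cells; compounds (final up to 57.5 uM) added 1 h before LPS (250 ng/mL) and ATP (1.25 mM) stimulation; lower signal means less secretion.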
VP16 counter = inhibits Gal4-VP16 luciferase reporter, ROR gamma counter-screen; Drosophila S2 Gal4-VP16 UAS-luciferase, luminescence, 20 h; Potency, µM (top dose mostly 53.6 µM), without a hit: at the top dose activity, negative = inhibition, hits mostly inhibitors; 3.5% of 310,000 active;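 further: Gal4-VP16 expression switched on by copper sulfate through the metallothionein promoter; potency means the concentration at half of the fitted maximal effect; nearly all actives have a fitted effect of over 50% in size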
An asterisk follows results filed as active; i = inactive; ? = inconclusive; . = not tested or not shown; [ ] = another dose, or the depositor's remark. Only some compounds are listed: those with a hit (about 21% of all), similar ones and a draw of the others. Unless noted, the call rests on the fitted dose curve; in most records, active means well fitted curve in the direction sought with a large enough effect; inconclusive means small, poorly fitted or top-dose-only effect, or another doubt; inactive means no such curve, though single readings can be large; an effect the other way counts as inactive or inconclusive. On the % scale 0 is the no-effect control and ±100 the full control effect.

SMILES	DT40 TDP1 no CPT	TDP1 cell CPT	RORgamma inh	ELG1 DNA repair	IL-1B inflam inh	VP16 counter
CC(=O)Nc1cccc(NC(=O)c2cccc(OCc3ccccc3)c2)c1	18.4µM*	20.6µM*	22.7%	?	68.3	3.5%
Cc1nc(N2CCOCC2)c2nc(-c3ccccc3)n(CCCN(C)C)c2n1	.	.	-2.2%	.	.	-7.7%
Cc1cc(C)c2c(-c3ccc(-c4ccc(C(F)(F)F)cc4)cc3)cc(=O)oc2c1	.	.	30.8%	.	.	-6.3%
CC(=O)c1ccc(-c2c(C3C4C=CCC(C)C4C(=O)N3Cc3ccccc3)ccc3ccccc23)cc1 (stereo unspecified)	.	.	-12.9%	.	.	5.3%
CN(CC(=O)Nc1ccc(F)cc1)C(=O)C1CCCC1	0.9%	7.9%	.	17.4%	-6.2	.
COC(=O)c1cc2ccc(OC)cc2c2cc(OC)c(OC)cc12	?	?	.	13µM*	-61.0*	.
COc1ccc(CCNC(=O)c2ccc3c(c2)ncn3-c2ccc(C(C)C)cc2)cc1OC	18.4µM*	10.3µM*	.	.	.	.
COc1cccc(C(=O)CN2CCN(S(=O)(=O)c3cccc([N+](=O)[O-])c3)CC2)c1	?	-0.2%	-19.7%	20.9%	4.6	-23.1%
Cc1ccc(Nc2sc(C(=O)c3ccccc3)c(N)c2S(=O)(=O)c2ccccc2)cc1Cl	?	-26.9%	.	.	.	.
CN1CCC(N(C)C(=O)c2cc(-c3ccc(F)cc3)nc3ccccc23)CC1	?	?	.	0.0%	-67.8*	.
CC(=O)c1c(N2CCN(Cc3ccccc3)CC2)[nH]c(-c2ccccc2)nc1=S	?	?	14.1µM*	6.5%	4.1	?
COc1ccccc1N1CCN(c2cc(=O)n(-c3ccccc3Cl)c(=O)[nH]2)CC1	-15.8%	-21.4%	-21.6%	-16.7%	28.0	5.1%
CC(C)OCCCNc1ncnc2sc3c(c12)CCCC3	23.1µM*	20.6µM*	.	.	.	.
O=C(NCC1(N2CCOCC2)CCCCC1)c1cccc(S(=O)(=O)N2CCc3ccccc3C2)c1	?	18.4µM*	-0.5%	?	-9.6	-10.8%
O=C(CSc1nc2ccccc2c(=O)n1CC1CCCO1)NCC1CCCO1 (stereo unspecified)	-3.6%	6.9%	15.3%	-6.9%	0.0	0.0%
CC(NCc1ccc(N(C)C)cc1)C1CC2CCC1C2 (stereo unspecified)	?	?	-13.2%	-2.0%	-60.7*	1.0%
CCOC(=O)CNC(=O)O[C@@H]1C(=O)c2cc(Br)ccc2O[C@H]1c1ccc2c(c1)OCO2	.	.	-7.3%	.	.	-19.5%
O=C(NCc1nnc2n1CCN(C(=O)c1cccc(Cl)c1)CC2)C1CC1	-7.2%	11.2%[9.04 µM]	.	.	.	.
O=C(NCc1ccc2c(c1)OCO2)C(=O)NCC1CCCO1 (stereo unspecified)	-0.3%	0.4%	0.9%	-7.0%	0.0	0.4%[10 µM]
O=C(Nc1cccc(-c2csc(Nc3ccc(Cl)cc3)n2)c1)c1cccc(C(F)(F)F)c1	20.6µM*	?	?	9.2µM*	?	-5.6%
COc1ccccc1NC(=S)NCCc1ccc(Cl)cc1	?	?	1.78µM*	3.3%	1.5	7.08µM*
COc1cc(-c2cc(OC)c3c(C)oc(C)c3c(=O)c2)ccc1OC(=O)c1ccc(C)cc1	5.8µM*	5.17µM*	.	.	.	.
CC(C)(C)c1ccc(OCc2cc(=O)n3c4c(sc3n2)CCCC4)cc1	4.9%	-0.3%	.	.	.	.
Cc1c(Cl)cccc1NC(=S)NCCc1ccc(C(F)(F)F)cc1	16.4µM*	?	2.51µM*	?	-102.2*	?
CC(=O)Nc1ccc(Br)c2ccccc12	?	-16.6%	-2.4%	4.6%	7.1	7.4%
SMILES	DT40 TDP1 no CPT	TDP1 cell CPT	RORgamma inh	ELG1 DNA repair	IL-1B inflam inh	VP16 counter
CSc1ccc(/C=C(\C#N)C(=O)NC2CCCCC2)cc1	20.6µM*	?	-8.6%	?	-4.8	4.9%
CCc1nc2ccc(C(=O)Nc3ccc(NC(C)=O)cc3)cn2c1N(C)CCCc1ccccc1	?	?	.	.	-0.6	.
CCCNC(=O)C1(CC2CC(c3ccccc3)=NO2)CCNCC1 (stereo unspecified)	-10.7%	-4.5%	.	.	-18.0	.
NS(=O)(=O)c1ccc(NC(=O)Nc2ccc(S(N)(=O)=O)cc2)cc1	11.2%	-0.9%	-10.1%	4.7%	-2.6	-1.1%
CN(C)c1ccc(CC(=O)N2CCCC(c3cc(C(=O)Nc4ccc(C(C)(C)C)cc4)no3)C2)cc1 (stereo unspecified)	?	?	.	.	-3.5	.
O=[N+]([O-])c1cc(CN2CCN(c3ccccc3)CC2)c(O)c2ncccc12	4.11µM*	2.06µM*	0.112µM*	4.61µM*	89.2	-86.8%
CC1(O)N(CCC(=O)Nc2cccc(F)c2)C(=O)OC12CCCCC2 (stereo unspecified)	13.5%	17.6%	13.2%	6.4%	-2.0	-7.5%
CCCc1ccc2oc(C(=O)N(C)Cc3cnccn3)c(C)c2c1	?	?	-11.7%	0.4%	11.5	6.7%
COc1ccc(N2C(=O)/C(=C/c3cccs3)NC2=S)cc1	5.8µM*	1.46µM*	10µM*	20.8%	-6.4	?
CCN(c1ccccc1)S(=O)(=O)c1ccc(NC(=S)NC(=O)c2cccs2)cc1	23.1µM*	?	3.16µM*	13µM*	7.5	7.08µM*
Cc1c(C(=O)Nc2cccc(Cl)c2)oc2ccc(S(=O)(=O)N3CCC4(CC3)OCCO4)cc12	18.4µM*	9.2µM*	22.9%	9.2µM*	0.0	-0.9%
Cc1ccccc1OCc1nc2c3c(ncn2n1)-c1ccccc1CC31CCCC1	14.6µM*	?	37.2%	-9.6%	-2.6	-0.6%
COc1cccc(CNc2ccc3nc(-c4ccc(N)cc4)c(OC)n3n2)c1	?	?	?	.	.	-11.4%
Cc1ccc(NC(=O)Nc2nnc(-c3ccncc3)s2)cc1C	13µM*	20.6µM*	7.0%	-9.4%	-25.3	7.5%
COc1ccc(NC(=O)c2cnc(C)cn2)cc1-n1cnnn1	-12.6%	-14.4%	10.1%	0.9%	16.0	-0.4%
COc1cc(C(CC(=O)Nc2ccc(C)c(F)c2)N2Cc3ccccc3C2=O)cc(OC)c1OC (stereo unspecified)	-2.0%	-5.2%	.	.	.	.
